Data on five molecules can be found in PubChem BioAssay (EPA / NIEHS).

Structures are written as SMILES. Results filed as inconclusive are left out. The source made the active and inactive calls. Rule for the calls, unless noted: active = hit-call score of the fitted dose curve at least 0.9, where 1 is the maximum; inactive = score below 0.9.

Experiment [1] can be described thus: ACEA_ER_80hr: ACEA Biosciences xCELLigence Real-Time Cell Analysis on Estrogen Receptor Agonism for Proliferation (AID 2282667; active = hit-call score of the fitted dose curve at least 0.9, where 1 is the maximum). The note with it: T47D proliferation, impedance (xCELLigence), 80 h. In a few lines: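 Impedance readout (RT-CES) of T47D proliferation at 80 h post-dose; gain of signal vs DMSO baseline. Compounds: 8 conc, 1:4 serial, top 100 uM final, ≤0.5% DMSO; biological duplicate.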

The target of experiment [2] is CCAAT/enhancer-binding protein beta (Homo sapiens) (UniProt P17676). The experiment is described as follows: ATG_C_EBP_CIS: Attagene CIS-FACTORIAL HepG2 Assay for human CCAAT/Enhancer Binding Protein (C/EBP) beta (AID 2282927). The note with it: HepG2 Attagene cis-factorial transcription factor reporter; actives raise or lower the signal. In a few lines:
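Following a 24 h incubation with test chemical, transfected HepG2 cells yielded RNA whose reporter transcripts were quantified by RT-PCR and fluorescent capillary electrophoresis, with DMSO serving as baseline for bidirectional fitting.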

Experiment [3] can be described thus: ATG_CMV_CIS: Attagene CIS-FACTORIAL HepG2 Assay for human CMV (Internal Marker) (AID 2282928).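 Note: endpoint acts as a background internal control marker rather than a target.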 The note with it: HepG2 CMV promoter reporter, transcription factor profiling; actives raise or lower the signal. In a few lines:
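CMV internal-marker background readout in transiently transfected HepG2 cells bearing cis-regulated reporter units. Reporter mRNA is measured 24 h after dosing by RT-PCR and capillary electrophoresis, with bidirectional fitting against DMSO.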

Experiment [4] can be described thus: ATG_DR4_LXR_CIS: Attagene CIS-FACTORIAL HepG2 Assay for human Liver X Receptor (LXR), DR4 submotif (AID 2282929). Particulars: HepG2 Attagene DR4 cis-reporter, mRNA transcription; actives raise or lower the signal. The gist of the method: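 Fluorescence intensity of labelled reporter cDNA fragments, separated by capillary electrophoresis, gives the signal. HepG2 cells bearing cis-regulated reporter constructs were treated 24 h; activity fitted bidirectionally relative to DMSO negative control.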

Experiment [5] deals with Aryl hydrocarbon receptor (Homo sapiens) (UniProt P35869). As to the kind of experiment: ATG_Ahr_CIS: Attagene CIS-FACTORIAL HepG2 Assay for human Aryl Hydrocarbon Receptor (Ahr) (AID 2282930). Particulars: HepG2 AhR cis-factorial reporter transcription; actives raise or lower the signal. The gist of the method:
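Values derive from bidirectional fitting against DMSO negative control. Underlying signal: cis-element reporter mRNA in transiently transfected HepG2, harvested 24 h post-dose and measured by RT-PCR plus capillary electrophoresis.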

The nature of experiment [6]: ATG_AP_2_CIS: Attagene CIS-FACTORIAL HepG2 Assay for human Activator Protein 2 (AP-2) (AID 2282932). Particulars: HepG2 AP-2 cis-reporter, Attagene transcription factor profiling; actives raise or lower the signal. The gist of the method:
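HepG2 cells were transiently transfected with multiple cis-promoter reporter transcription units and dosed for 24 h. Reporter mRNA was measured by RT-PCR with capillary electrophoresis fluorescence; bidirectional fits relative to DMSO baseline.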

A short description of experiment [7]: ATG_BRE_CIS: Attagene CIS-FACTORIAL HepG2 Assay for human Bone Morphogenetic Protein (BMP) Response Element (BRE) (AID 2282933). The note with it: HepG2 BMP response element reporter, Attagene transcription factor profiling; actives raise or lower the signal. The gist of the method: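 Fluorescence-labelled reporter cDNA fragments, separated by capillary electrophoresis, gave the signal for this component of a 52-readout multiplex. HepG2 cells were transfected, exposed to chemicals for 24 h, and compared with DMSO using bidirectional fitting.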

In experiment [8] the target is Retinoic acid receptor alpha (Homo sapiens) (UniProt P10276). As to the kind of experiment: ATG_DR5_RAR_CIS: Attagene CIS-FACTORIAL HepG2 Assay for human Retinoic Acid Receptor Alpha (RARE), DR5 submotif (AID 2282934). Particulars: HepG2 Attagene cis-factorial RARE DR5 reporter, mRNA; actives raise or lower the signal. In a few lines:
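Endpoint fitted in both directions relative to DMSO as negative control. It reflects DR5 cis-element reporter mRNA induction in transiently transfected HepG2 cells, measured 24 h after dosing through RT-PCR and fluorescent capillary electrophoresis.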

In experiment [9] the target is Transcription factor E2F1 (Homo sapiens) (UniProt Q01094). The experiment is described as follows: ATG_E2F_CIS: Attagene CIS-FACTORIAL HepG2 Assay for human E2F Transcription Factor 1 (AID 2282935). Particulars: HepG2 Attagene cis-reporter, E2F reporter RNA transcripts; actives raise or lower the signal. The gist of the method:
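HepG2 cells transiently transfected with multiplexed cis-element reporter units, dosed for 24 h. Reporter mRNA measured by RT-PCR, 6-FAM primer-extension labeling, HpaI digestion and capillary electrophoresis; bidirectional fit versus DMSO baseline.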

Experiment [10] is described as follows: ATG_E_Box_CIS: Attagene CIS-FACTORIAL HepG2 Assay for human Enhancer Box (E-box) (AID 2282936). Particulars: HepG2 E-box cis-reporter transcription, actives raise or lower the signal. In a few lines:
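HepG2 cells transiently transfected with multiplexed cis-element reporter units sensing endogenous transcription factor activity; 24 h compound exposure. Reporter mRNA measured by RT-PCR, 6-FAM primer extension, HpaI digestion and capillary electrophoresis; bidirectional fit versus DMSO.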

Experiment [11] is described as follows: ATG_M_61_CIS: Attagene CIS-FACTORIAL HepG2 Assay for M61 Transcription Factor (Internal Marker) (AID 2282937). The note with it: HepG2 Attagene CIS-FACTORIAL M61 internal marker reporter; actives raise or lower the signal. The gist of the method:
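Endogenous transcription factor activity in HepG2 is read through transiently transfected cis-element reporter units. After 24 h dosing, RNA undergoes reverse transcription, PCR and primer extension with 6-FAM before capillary electrophoresis; DMSO-referenced bidirectional fit.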

Experiment [12] is described as follows: ATG_EGR_CIS: Attagene CIS-FACTORIAL HepG2 Assay for human Early Growth Response 1 (EGR1) (AID 2282938). The note with it: HepG2 Attagene CIS-FACTORIAL EGR reporter mRNA; actives raise or lower the signal. In a few lines: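 Activity is taken as induction or loss of reporter mRNA versus DMSO, fitted bidirectionally. Transcripts from cis-regulated reporter units in transiently transfected HepG2 were measured after 24 h by RT-PCR with capillary electrophoresis.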

Experiment [13] can be described thus: ATG_M_19_CIS: Attagene CIS-FACTORIAL HepG2 Assay for M19 Transcription Factor (Internal Marker) (AID 2282939). Particulars: HepG2 Attagene CIS-FACTORIAL M19 internal marker reporter; actives raise or lower the signal. The gist of the method:
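HepG2, MRTU transient transfection, 24 h dosing. Total RNA → RT-PCR → 6-FAM primer extension → HpaI digest → CE fluorescence. Bidirectional curve fit, DMSO negative control.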

Experiment [14] is described as follows: ATG_ERE_CIS: Attagene CIS-FACTORIAL HepG2 Assay for Estrogen Response Element (ERE) (AID 2282940). Particulars: HepG2 ERE cis-reporter, Attagene RNA transcript; actives raise or lower the signal. In a few lines:
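After a 24 h chemical treatment, RNA from reporter-transfected HepG2 cells is reverse-transcribed, PCR-amplified and fluorescently labelled. Fragments separated by capillary electrophoresis give reporter signal; DMSO serves as negative control.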

Experiment [15] in a line: ATG_Ets_CIS: Attagene CIS-FACTORIAL HepG2 Assay for human Erythroblast Transformation Specific (ETS) (AID 2282941). The note with it: HepG2 ETS cis-reporter transcription, actives raise or lower the signal. The gist of the method: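 HepG2 cells transfected with multiple cis-regulated reporter units measuring endogenous ETS-driven transcription, 24 h after dosing. Reporter mRNA quantified by RT-PCR with capillary electrophoresis; bidirectional fit relative to DMSO.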

Experiment [16] has as its target Hepatocyte nuclear factor 3-beta (Homo sapiens) (UniProt Q9Y261). The experiment is described as follows: ATG_FoxA2_CIS: Attagene CIS-FACTORIAL HepG2 Assay for human Forkhead box A2 (FOXA2) (AID 2282942). The note with it: HepG2 cis-reporter transcription factor activity, 24 h; actives raise or lower the signal. In a few lines:
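Reporter transcript induction is measured by fluorescence after capillary electrophoresis of RT-PCR products from HepG2 cells exposed 24 h. Cis-regulated reporter units report endogenous factor activity; curves fitted both directions against DMSO.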

Experiment [17] can be described thus: ATG_GATA_CIS: Attagene CIS-FACTORIAL HepG2 Assay for human GATA Binding Protein (AID 2282944). The note with it: HepG2 GATA cis-element reporter, Attagene multiplex mRNA; actives raise or lower the signal. The gist of the method: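 Cells: HepG2, transiently transfected with cis-regulated reporter transcription units. Exposure: 24 h. Detection: RT-PCR plus capillary electrophoresis of FAM-labeled fragments. Analysis: bidirectional, DMSO as baseline.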

Experiment [18] is described as follows: ATG_AP_1_CIS: Attagene CIS-FACTORIAL HepG2 Assay for human Activator Protein 1 (AP-1) (AID 2282931). The note with it: HepG2 Attagene cis-factorial AP-1 reporter mRNA; actives raise or lower the signal. In a few lines: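 Multiplexed HepG2 reporter assay, 24 h dosing. mRNA induction detected by RT-PCR plus capillary electrophoresis. Activity fitted in both directions against DMSO.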

A short description of experiment [19]: ATG_FoxO_CIS: Attagene CIS-FACTORIAL HepG2 Assay for human Forkhead box O (FoxO) (AID 2282943). Particulars: HepG2 Attagene cis-reporter, FoxO element, mRNA; actives raise or lower the signal. The gist of the method:
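Values reflect reporter mRNA induction or loss in HepG2 cells 24 h post-dosing, fitted bidirectionally with DMSO as negative control and baseline. Detection used RT-PCR and fluorescence capillary electrophoresis.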

Chain of Hepatocyte nuclear factor 3-beta (Homo sapiens) (Q9Y261 whole entry, looked up): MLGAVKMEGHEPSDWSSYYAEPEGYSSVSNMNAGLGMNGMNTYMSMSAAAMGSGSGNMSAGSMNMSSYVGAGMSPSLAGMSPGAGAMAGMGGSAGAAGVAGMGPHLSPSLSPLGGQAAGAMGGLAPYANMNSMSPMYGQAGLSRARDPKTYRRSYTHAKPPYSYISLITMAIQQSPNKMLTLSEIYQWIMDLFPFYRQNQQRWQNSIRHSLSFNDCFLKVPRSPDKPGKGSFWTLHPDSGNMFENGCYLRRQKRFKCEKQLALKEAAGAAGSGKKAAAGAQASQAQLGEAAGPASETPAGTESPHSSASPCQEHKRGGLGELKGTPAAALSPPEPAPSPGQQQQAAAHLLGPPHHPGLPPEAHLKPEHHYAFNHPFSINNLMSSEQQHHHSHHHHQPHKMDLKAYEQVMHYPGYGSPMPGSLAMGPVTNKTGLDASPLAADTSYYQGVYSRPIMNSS
Chain of Transcription factor E2F1 (Homo sapiens) (Q01094 whole entry, looked up): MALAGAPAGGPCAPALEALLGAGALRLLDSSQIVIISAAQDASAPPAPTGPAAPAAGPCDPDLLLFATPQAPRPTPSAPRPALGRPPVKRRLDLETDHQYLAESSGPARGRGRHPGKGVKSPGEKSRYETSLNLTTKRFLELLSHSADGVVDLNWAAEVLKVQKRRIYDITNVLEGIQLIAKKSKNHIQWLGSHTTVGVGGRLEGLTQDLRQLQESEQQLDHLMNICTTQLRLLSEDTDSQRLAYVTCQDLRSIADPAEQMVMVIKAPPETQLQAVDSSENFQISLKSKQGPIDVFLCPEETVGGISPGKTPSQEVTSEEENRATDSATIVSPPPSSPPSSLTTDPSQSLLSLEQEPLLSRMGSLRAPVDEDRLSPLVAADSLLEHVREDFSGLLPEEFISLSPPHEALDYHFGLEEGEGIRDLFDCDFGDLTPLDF
Chain of CCAAT/enhancer-binding protein beta (Homo sapiens) (P17676 whole entry, looked up): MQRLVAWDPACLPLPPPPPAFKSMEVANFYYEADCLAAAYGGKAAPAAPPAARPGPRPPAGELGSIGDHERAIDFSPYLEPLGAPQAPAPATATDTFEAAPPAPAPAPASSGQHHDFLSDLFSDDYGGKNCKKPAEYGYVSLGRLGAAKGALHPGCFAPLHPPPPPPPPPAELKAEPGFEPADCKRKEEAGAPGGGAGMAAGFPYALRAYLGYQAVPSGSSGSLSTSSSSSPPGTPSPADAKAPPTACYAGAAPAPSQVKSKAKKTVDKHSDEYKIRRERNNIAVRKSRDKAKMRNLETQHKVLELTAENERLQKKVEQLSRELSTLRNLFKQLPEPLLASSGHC
Chain of Retinoic acid receptor alpha (Homo sapiens) (P10276 whole entry, looked up): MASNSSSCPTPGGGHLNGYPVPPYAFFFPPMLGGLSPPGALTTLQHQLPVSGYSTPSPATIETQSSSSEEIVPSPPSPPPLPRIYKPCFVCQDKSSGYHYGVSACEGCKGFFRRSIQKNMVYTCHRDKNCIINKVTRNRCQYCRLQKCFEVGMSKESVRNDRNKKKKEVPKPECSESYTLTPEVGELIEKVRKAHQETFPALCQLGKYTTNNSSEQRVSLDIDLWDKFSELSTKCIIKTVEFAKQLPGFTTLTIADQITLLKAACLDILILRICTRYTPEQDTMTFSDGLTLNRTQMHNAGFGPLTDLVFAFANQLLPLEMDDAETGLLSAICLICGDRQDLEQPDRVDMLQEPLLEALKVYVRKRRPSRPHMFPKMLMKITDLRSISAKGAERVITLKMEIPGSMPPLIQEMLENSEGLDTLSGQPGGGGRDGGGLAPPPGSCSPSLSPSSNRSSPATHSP
Chain of Aryl hydrocarbon receptor (Homo sapiens) (P35869 whole entry, looked up): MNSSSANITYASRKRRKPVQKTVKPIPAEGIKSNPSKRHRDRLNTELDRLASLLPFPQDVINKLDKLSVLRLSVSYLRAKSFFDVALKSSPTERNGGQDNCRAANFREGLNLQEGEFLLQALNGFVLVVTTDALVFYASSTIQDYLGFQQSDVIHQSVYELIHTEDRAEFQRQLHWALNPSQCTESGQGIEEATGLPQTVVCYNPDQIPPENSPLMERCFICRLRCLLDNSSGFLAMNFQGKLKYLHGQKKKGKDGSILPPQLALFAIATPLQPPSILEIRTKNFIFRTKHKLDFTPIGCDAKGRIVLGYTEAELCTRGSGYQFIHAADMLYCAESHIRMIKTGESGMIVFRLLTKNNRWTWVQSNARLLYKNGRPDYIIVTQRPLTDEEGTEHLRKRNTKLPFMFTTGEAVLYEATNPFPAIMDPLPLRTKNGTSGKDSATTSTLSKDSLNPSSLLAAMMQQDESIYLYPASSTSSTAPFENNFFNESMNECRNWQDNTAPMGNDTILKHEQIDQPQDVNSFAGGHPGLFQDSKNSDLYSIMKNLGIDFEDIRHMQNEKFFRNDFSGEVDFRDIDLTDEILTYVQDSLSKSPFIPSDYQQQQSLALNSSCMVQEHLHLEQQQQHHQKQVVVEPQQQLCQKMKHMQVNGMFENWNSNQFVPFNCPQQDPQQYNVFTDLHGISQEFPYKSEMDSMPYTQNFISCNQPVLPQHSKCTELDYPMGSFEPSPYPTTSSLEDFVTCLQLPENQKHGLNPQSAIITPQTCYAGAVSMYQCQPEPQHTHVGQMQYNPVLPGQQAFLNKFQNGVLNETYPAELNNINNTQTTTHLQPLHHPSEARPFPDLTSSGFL

Turning to `O=C1CCCCCCCCCCCN1`, the concentration at half-maximal activity (AC50) in [1] is 53.3 µM (active). Besides, the outcome in experiment [2], in experiment [3], in experiment [4], in experiment [5], in experiment [6] and in experiment [7] was inactive. The outcome in experiment [8], in [9], in experiment [10], in experiment [11], in experiment [12] and in [13] was inactive. The result in [14], in [15], in [16] and in experiment [17] was inactive.
Take `C[N+](C)(C)CCCNS(=O)(=O)C(F)(F)C(F)(F)C(F)(F)C(F)(F)C(F)(F)C(F)(F)C(F)(F)C(F)(F)F`: the molecule was called inactive in experiment [1], in experiment [2], in experiment [4], in experiment [5], in [18] and in experiment [6]. Moreover, the molecule was classed as inactive in experiment [7], in experiment [8], in experiment [9], in [10], in experiment [11] and in experiment [12]. Also, the molecule was classed as inactive in experiment [13], in [14], in experiment [15], in experiment [16], in [19] and in experiment [17]. Also, the AC50 in experiment [3] was 55.4 µM (active).
Regarding `C=C(C)OC(C)=O`, the molecule was called inactive in experiment [1], in experiment [2], in experiment [3], in [4], in [5] and in experiment [18]. For the same molecule, the outcome in experiment [6], in experiment [7], in experiment [8], in [9], in [10] and in experiment [11] was inactive. Also, the molecule was called inactive in experiment [12], in experiment [13], in experiment [14], in experiment [15], in [16] and in experiment [19]. Besides, in experiment [17], the call was inactive.
Regarding `CCCCC(C=O)CC` (configuration not stated), the result in experiment [1], in experiment [2], in experiment [3], in experiment [4], in experiment [5] and in experiment [18] was inactive. Also, the call in [6], in [7], in [8], in experiment [9], in [10] and in experiment [11] was inactive. Moreover, the call in experiment [12], in experiment [13], in [14], in experiment [15], in experiment [16] and in experiment [17] was inactive.
Regarding `c1ccc(-c2nc3ccccc3[nH]2)cc1`, the molecule was classed as inactive in [1], in [2], in experiment [3], in experiment [4], in [5] and in experiment [18]. Further, the molecule was classed as inactive in experiment [6], in experiment [7], in experiment [8], in [9], in [10] and in [11]. For the same molecule, the call in experiment [12], in experiment [13], in experiment [14], in experiment [15], in [16] and in experiment [19] was inactive. Further, the molecule was called inactive in [17].

What is called AC50 is the concentration giving half of the maximal activity seen.
